HIF act – HIF pathway transcriptional activation | U2OS HRE-luciferase reporter, luminescence; normalized: DMSO 0%, desferrioxamine 100% | activation, % at 7.5 µM (by protocol) | hit rate 0.32% among 300,000 | AID 1910;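 active = mean activation of at least 10% of the iron chelator positive control signal, with at least half of replicates also reaching 10%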
CR mimetic SO – yeast age-related superoxide inhibition as caloric restriction mimetic; S. cerevisiae aged cells, superoxide DHE fluorescence; stronger effect = lower value; hit rate 0.18% among 330,000; superoxide response (% of plate mean), % at 10 µM; AID 2690;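 active = superoxide response under a set limit, about three screen SD below normal, cut at about 65% in these data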;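 also: yeast aged for seven days with compound at 30 °C before DHE staining; 100% = average MFI of all compound-treated wells on the plate with controls excluded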
HDAC3 inhib – blocks human histone deacetylase 3 | AID 2718 | recombinant HDAC3, fluorogenic peptide/trypsin coupled, fluorescence | hit rate 0.15% among 320,000 | inhibition, % at 8.3 µM | O15379; in the data active = inhibition above about 26%, passing the limit was not always enough
LANA-H2B inh – blocks KSHV LANA binding to histone H2A/H2B; hit rate 0.6% among 320,000; AID 2629; inhibition, % (concentration not given with the values); Q9QR71; cell-free LANA-H2A/H2B peptide, fluorescence polarization; in the data active = inhibition mostly above about 10%, no sharp cut-off; inactive = mostly below about 6.7%
Target sequence (Q9QR71 whole entry, looked up): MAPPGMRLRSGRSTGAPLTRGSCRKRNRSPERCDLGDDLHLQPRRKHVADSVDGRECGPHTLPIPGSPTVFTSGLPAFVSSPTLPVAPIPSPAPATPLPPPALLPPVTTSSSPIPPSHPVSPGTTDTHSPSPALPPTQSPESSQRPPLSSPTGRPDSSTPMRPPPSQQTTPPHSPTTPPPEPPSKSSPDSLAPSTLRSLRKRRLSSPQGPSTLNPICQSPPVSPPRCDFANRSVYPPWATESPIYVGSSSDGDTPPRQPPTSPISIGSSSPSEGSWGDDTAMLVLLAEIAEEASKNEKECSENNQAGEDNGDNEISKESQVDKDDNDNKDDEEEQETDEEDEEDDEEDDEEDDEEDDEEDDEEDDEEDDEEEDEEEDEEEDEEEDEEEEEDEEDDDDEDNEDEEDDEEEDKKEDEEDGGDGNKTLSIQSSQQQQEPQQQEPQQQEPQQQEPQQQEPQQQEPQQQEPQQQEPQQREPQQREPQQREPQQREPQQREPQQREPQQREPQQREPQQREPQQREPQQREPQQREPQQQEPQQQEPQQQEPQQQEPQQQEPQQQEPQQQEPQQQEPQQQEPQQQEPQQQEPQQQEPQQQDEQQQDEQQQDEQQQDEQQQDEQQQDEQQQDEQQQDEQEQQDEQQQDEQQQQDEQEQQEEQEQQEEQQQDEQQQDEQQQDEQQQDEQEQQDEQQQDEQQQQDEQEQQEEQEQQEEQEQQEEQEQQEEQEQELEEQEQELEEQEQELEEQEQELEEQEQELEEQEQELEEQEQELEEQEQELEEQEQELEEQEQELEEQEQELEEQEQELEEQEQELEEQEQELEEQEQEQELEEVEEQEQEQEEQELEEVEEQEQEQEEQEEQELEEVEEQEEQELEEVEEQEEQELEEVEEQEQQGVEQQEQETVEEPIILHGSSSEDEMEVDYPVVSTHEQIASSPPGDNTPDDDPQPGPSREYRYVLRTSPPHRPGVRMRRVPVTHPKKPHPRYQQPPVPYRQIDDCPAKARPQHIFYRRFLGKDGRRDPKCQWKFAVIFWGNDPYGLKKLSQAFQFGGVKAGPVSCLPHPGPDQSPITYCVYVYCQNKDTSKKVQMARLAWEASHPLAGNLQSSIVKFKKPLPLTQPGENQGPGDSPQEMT
Active calls of the source: *; ? = inconclusive; nt = no result shown; + = active, no number. An excerpt weighted towards active compounds, which were near 1.2% of everything screened.

SMILES	HIF act	CR mimetic SO	HDAC3 inhib	LANA-H2B inh
Cc1cccc(OCC(=O)N(Cc2ccccc2)c2c(N)n(Cc3ccccc3)c(=O)[nH]c2=O)c1	nt	98	-1	3
NC(=O)c1ccc(NC(=O)COC(=O)c2cccc(Oc3ccccc3)c2)cc1	0	103	nt	3
O=C(CSCCO)Nc1cccc([N+](=O)[O-])c1	0	111	0	5
CN(CC#CC(O)(c1ccccc1)c1ccccc1)C(C)(C)C	nt	65*	7	1
CC(CC(=O)N1CCN(C(=O)c2ccccc2)CC1)c1ccccc1 (stereo unspecified)	-3	109	-6	-1
COc1ccc(-c2cc(C(=O)N3CCCCCC3)c3cc(C)ccc3n2)cc1	-1	87	-96	-1
CC(C)(C)C1(C)OC(=O)C(=Cc2ccc(OCC(=O)Nc3ccccc3)cc2)C(=O)O1 (stereo unspecified)	-1	102	-2	25*
CCOc1ccccc1Nc1nnc(SCC(=O)NC2CC2)s1	nt	124	-5	1
COc1cc(/C=C2\SC(=O)N(CCNC(=O)c3sc4cc(F)ccc4c3Cl)C2=O)cc(OC)c1OC	-1	106	6	15*
O=c1[nH]c(CSc2ccccn2)nc2c1oc1ccccc12	-1	101	-9	-1
O=C(N/N=C/c1c(O)ccc2ccccc12)c1[nH]ncc1Br	115*	114	5	1
Cc1cc(C)n(-c2ccc(NC(=O)C3CCCCN3C(=O)c3ccoc3)cc2)n1 (stereo unspecified)	0	111	-2	55*
C=CC[C@@H](CC(=O)N(CCO)Cc1ccccc1)C(=O)N[C@@H](COC(=O)[C@H](CC=C)CC(=O)OC(C)(C)C)Cc1c[nH]c2ccccc12	nt	84	33*	4
CCc1ccc(CNC(=O)Cn2nc(-c3ccc(C)cc3)ccc2=O)cc1	0	109	nt	-6
Cc1cc(-c2nn(-c3ccccc3F)cc2CN2CCN(c3ccncc3)CC2)c(C)s1	0	96	8	-6
CC(C)N(CC#CC(O)(c1ccccc1)c1ccccc1)C(C)C	-1	95	9	2
CCCn1c(=NC(=O)c2c(-c3c(F)cccc3Cl)noc2C)c(C(=O)OCC)cc2c(=O)n3ccccc3nc21	23*	110	-81	-2
CN1CCN(C(=O)CCN2C(=O)/C(=C/c3ccc(F)cc3)SC2=S)CC1	1	93	0	12*
C=CCC[C@H](Cc1ccc(F)cc1)C(=O)OC[C@H](Cc1c[nH]c2ccccc12)NC(=O)[C@@H](CC=C)CC(=O)NCCO	nt	100	31*	-3
O=C1CN(C(=O)CNCc2ccccc2Cl)c2ccccc2N1	0	103	nt	8
O=C(COC(=O)c1cc(S(=O)(=O)N2CCCCC2)ccc1N1CCOCC1)c1ccccc1	0	80	-1	-3
COc1ccc(N2CSC3=C(C#N)C(c4cccs4)CC(=O)N3C2)cc1 (stereo unspecified)	3	91	?	1
O=C(CSc1nc2ccccc2c(=O)n1-c1ccccc1F)NC1CCS(=O)(=O)C1 (stereo unspecified)	nt	100	24	124*
CCc1cccc(NC(=O)[C@@H]2CCCN2C2=NS(=O)(=O)c3ccccc32)c1	nt	82	2	-4
Oc1cccc(C(Nc2nccs2)c2ccc3cccnc3c2O)c1 (stereo unspecified)	35*	89	2	9
SMILES	HIF act	CR mimetic SO	HDAC3 inhib	LANA-H2B inh
O=C(O)COc1ccc(=O)n(-c2ccccc2)n1	-27	102	-5	2
Cc1cc(C)c2c(N)c(C(=O)Nc3ccccc3F)sc2n1	30*	97	-16	-1
CCOC(=O)c1ccc(NC(=O)CN2C(=O)C(CC)SC(CC)C2=O)cc1 (stereo unspecified)	0	103	-1	38*
O=C1Nc2ccccc2Nc2ncccc21	0	96	-10	15*
CCCOc1ccc(C(=O)Nc2ccc(S(=O)(=O)Nc3cc(C)nc(C)n3)cc2)cc1	0	62*	-4	4
COc1ccc(C)c2sc(NC(=O)CCS(=O)(=O)c3ccccc3)nc12	-1	106	-7	103*
Cc1ccc(Cl)cc1N1CCN(C(=O)C2CCN(S(C)(=O)=O)CC2)CC1	-1	115	0	13*
CC(OC(=O)C1CC(=O)N(Cc2ccco2)C1)C(=O)Nc1ccccc1[N+](=O)[O-] (stereo unspecified)	nt	128	2	1
COc1ccc(CCn2c(C)nc3c(c(=O)c4ccccc4n3C)c2=O)cc1	0	96	5	11*
COc1ccc(N2CCN(C(=O)c3ccc4ccccc4n3)CC2)cc1	0	107	2	16*
C[C@H](CO)N1C[C@H](C)[C@@H](CN(C)Cc2ccncc2)Oc2c(NC(=O)CCCCCC(=O)Nc3ccccc3N)cccc2C1=O	nt	115	57*	-6
CCOc1cccc(-c2nc3c(s2)CCc2onc(-c4cccc([N+](=O)[O-])c4)c2-3)c1	0	nt	-6	2
Cc1ccccc1C(=O)NC(CC(C)C)C(=O)N1CCN(c2ccccc2)CC1 (stereo unspecified)	-2	110	1	0
CC1CCN(c2ccc(NC(=O)c3ccc(Br)o3)cc2)CC1	2	106	0	4
Cc1ccc(NS(=O)(=O)c2ccc3c(c2)NC(=O)CCS3)c(Br)c1	0	99	6	-1
Cc1ccc2c(c1)C(=O)N1[C@H]3c4cc(C)ccc4OC[C@@H]3[C@H](c3ccccc3)[C@]1(C)C(=O)N2	nt	89	7	104*
CCn1cc(C(=O)NCCCOC)c(=O)c2cc(S(=O)(=O)N3CCCC3)ccc21	1	113	10	14*
Oc1c(CNc2ccccc2)cc(COCc2ccccc2)c2cccnc12	nt	84	nt	nt
C=CC[C@H](CC(=O)N(CCO)Cc1ccccc1)C(=O)NC[C@H](OC(=O)[C@@H](CC=C)Cc1ccc(F)cc1)c1ccccc1	nt	104	28*	0
CN(C)CCCN(C(=O)c1cc2ccccc2oc1=O)c1nc2ccc(F)cc2s1	1	98	nt	nt
CCOCCCNC(=S)N(CCN(C)C)Cc1cc2cc3c(cc2[nH]c1=O)OCCO3	0	119	35*	10
O=C1C=C(c2ccc3ccccc3c2)C[C@@H](c2ccc(F)cc2)C1	nt	139	1	21*
CCOc1cc(S(=O)(=O)NC2CCCCCC2)ccc1F	0	103	4	22*
CCc1noc(C)c1C(=O)NCCc1ccc(Cl)cc1	0	87	3	3
Cc1ccccc1N(C(=O)CCC(=O)Nc1ccccn1)C(C(=O)NC(C)C)c1ccc(F)cc1 (stereo unspecified)	-1	98	-5	-1
CC(C)c1c(C(=O)N/N=C/c2ccc3c(c2)OCO3)nnn1-c1nonc1N	0	99	1	0
COC(CN(C(=O)CCl)C(C(=O)NC1CCCCC1)c1ccc(Cl)cc1)OC (stereo unspecified)	63*	83	-8	1
O=C(CC1C(=O)NCCN1Cc1cccc(F)c1F)NCCCC1CCCC1 (stereo unspecified)	0	105	-11	1

Screening data from PubChem BioAssay.
